Jurkat NFkB inh = inhibitors of the PMA/ionomycin-induced NF-kB reporter in Jurkat cells | PMA/ionomycin-induced NF-kB luciferase reporter, luminescence | inhibition, % at 4 µM | hit rate 0.53% among 330,000; in the data active = inhibition above about 50%
HIF activator = HIF pathway transcriptional activation. U2OS HRE-luciferase reporter, luminescence; normalized: DMSO 0%, desferrioxamine 100%. activation, % at 7.5 µM (by protocol). hit rate 0.32% among 300,000. AID 1910;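 active = mean activation of at least 10% of the iron chelator positive control signal, with at least half of replicates also reaching 10%; inconclusive = mean and replicate majority disagree about reaching 10%; inactive = mean and most replicates under 10%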
697 NFkB inh = inhibitors of the PMA/ionomycin-induced NF-kB reporter in 697 B cells; 697 B-cell NF-kB luciferase reporter, 16 h; inhibition, % at 4 µM; hit rate 0.33% among 330,000; AID 435022; in the data active = inhibition above about 35%
CFTR F508del cor = CFTR F508del correction in bronchial cells; CFBE cells, YFP halide quenching; stimulated with forskolin plus potentiator P3; % fluorescence drop versus neutral controls; AID 720511; activity (quench increase), % at 7.58 µM; hit rate 0.36% among 350,000;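 active = mean added fluorescence quench of at least 8% versus neutral control, with both replicates also reaching 8%; inconclusive = only one of the mean or replicate conditions met; inactive = mean below 8% and not both replicates reaching 8%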;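 note: cells transiently co-express mutant CFTR-F508del with the halide-sensitive YFP; corrector assay measuring rescue of mutant channel to the surface after 24 h compound exposure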
Jurkat NFkB conf = inhibitors of the PMA/ionomycin-induced NF-kB reporter in Jurkat cells, retest; shares compounds with Jurkat NFkB inh; Jurkat NF-kB luciferase, 16 h; inhibition, % at 4 µM; hit rate 27% among 2,700; AID 435020;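 active = inhibition reaching about 45% at 4 µM in either replicate, limit read from the data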;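 note: plate controls were PMA/ionomycin stimulated DMSO wells for no effect and unstimulated DMSO wells for full effect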
Starred values were filed as active, the others as inactive; ? = inconclusive; · = no result shown. Sampled rows, rich in hits. Any-hit rate of the full collection: about 0.93%.

SMILES	Jurkat NFkB inh	HIF activator	697 NFkB inh	CFTR F508del cor	Jurkat NFkB conf
CCN(CC)c1ccc(NC(=O)c2cc(OC)cc(OC)c2)c(C)c1	60*	0	-28	·	43
Cc1noc(C)c1S(=O)(=O)N(C)C[C@H]1Oc2ccc(NC(=O)C3CCCCC3)cc2CC(=O)N([C@@H](C)CO)C[C@@H]1C	·	·	·	0	·
COc1ccccc1CNS(=O)(=O)c1ccc(-c2cnc(C3CC3)o2)cc1	51*	0	-54	?	50*
CCOCCOC(=O)c1[nH]c2c(c1C)C(=O)CC(c1ccccc1)C2 (stereo not drawn)	60*	1	-53	5	51*
CCCNC(=O)N1CCC2(CC1)CN(C(=O)COC)[C@@H](CO)c1c2c2ccc(OC)cc2n1C	·	·	·	-1	·
COCC#Cc1cnc2c(c1)C(=O)N([C@@H](C)CO)C[C@@H](C)[C@@H](CN(C)C(=O)c1ccc(F)cc1)O2	·	·	·	4	·
CCOC(=O)c1cc2sccc2n1CC(=O)Nc1ccc(OC)c(OC)c1	3	0	7	2	·
COc1cc(N/N=C/c2ccc(N(C)C)cc2)ncn1	-155	-1	-234	-5	-93
OC[C@@H]1[C@@H](c2ccccc2)C2(CN(Cc3nccs3)C2)N1Cc1ccccc1	·	·	·	-2	·
COc1ccc(CCn2c(Br)nc3c2c(=O)[nH]c(=O)n3C)cc1	57*	1	-16	·	25
Cc1sc(NC(=O)c2oc3ccccc3c2C)c(C#N)c1C	-19	1	1	0	·
CCC(C)C(=O)Nc1nc(C)c(-c2csc(Nc3cc(Cl)ccc3OC)n2)s1 (stereo not drawn)	11	0	3	0	·
N#Cc1ccc(CSc2nnc(-c3c[nH]c4ccccc34)n2-c2ccccc2)cc1	-10	0	-11	0	·
Cc1occc1C(=O)N/N=C/c1ccc(-c2ccccc2)cc1	-206	-1	-239	1	-72
COc1cccc(/C=N/Nc2ccc(S(=O)(=O)O)cc2)c1O	4	0	13	·	·
O=C(COc1ccccc1Cl)Nc1ccc(Cl)cn1	-153	-2	-52	·	-99
COc1cccc(-c2cn(CC[C@@H]3CC[C@@H](NS(=O)(=O)Cc4ccccc4)[C@H](CO)O3)nn2)c1	·	·	·	2	·
CCCCOc1ccccc1C1CC(=O)NC2=C1C(=O)CCC2 (stereo not drawn)	62*	0	-23	·	50*
O=C(NC(=S)Nc1ccc2c(c1)OCCO2)c1ccccc1F	-70	2	-102	-1	·
COc1cccc(NC(=O)COC(=O)C2CC2)c1	-82	·	5	-2	·
Cc1ccc2nc(NC(=O)c3ccc(Cl)s3)sc2c1	-162	·	-215	1	-140
C[C@@H]1CCCCO[C@H](CN(C)C)[C@H](C)CN([C@H](C)CO)C(=O)c2cc(NC(=O)Nc3ccc(C(F)(F)F)cc3)ccc2O1	·	·	·	-1	·
O=C1CC(c2cccc(Cl)c2)c2cc3c(cc2N1)CCC3 (stereo not drawn)	56*	0	-60	6	35
COc1ccc(S(=O)(=O)N(C)C[C@H]2Oc3cc(C#CC4CC4)ccc3S(=O)(=O)N([C@@H](C)CO)C[C@H]2C)cc1	·	·	·	1	·
Cc1ccc2nc(NC(=S)NC(=O)c3cccs3)sc2c1	-42	2	-191	·	·
SMILES	Jurkat NFkB inh	HIF activator	697 NFkB inh	CFTR F508del cor	Jurkat NFkB conf
Cc1cccc(N/C=C/C(=O)c2cccs2)c1C	-167	2	-180	·	-14
Oc1ccc(F)cc1-c1cc(-c2ccc3c(c2)OCCO3)n[nH]1	-160	3	-224	·	-129
O=S(=O)(c1ccc2c(c1)OCCO2)N1CCN(c2ncnc3sccc23)CC1	52*	0	4	?	54*
Cc1cc(C)c2sc(NC(=O)C3=COCCO3)nc2c1	-170	1	-163	1	10
Cc1csc(NC(=O)c2oc3ccccc3c2C)n1	-195	2	-193	2	-91
CC(C)(C)c1ccc(NC(=O)c2ccccc2)c([N+](=O)[O-])c1	-163	2	-192	4	-97
COc1ccc2c(c1OC)C(=O)N(c1cccc(C(F)(F)F)c1)C2	-164	4	-119	·	-53
COc1ccc(NS(=O)(=O)c2cc(NC(=O)c3ccco3)ccc2N2CCCC2)cc1	62*	1	-112	·	8
CCn1ncc(C2=NOC(C(=O)NCc3ccc(OC)cc3)C2)c1C (stereo not drawn)	·	1	·	·	·
Cc1ccc(-c2nc(-c3ccccn3)no2)cc1	69*	-4	26	·	79*
COc1ccc([C@H]2CC(=O)C=C(c3ccc(OC)cc3OC)C2)cc1	58*	·	-49	11*	48*
C[C@H]1CN([C@@H](C)CO)C(=O)c2cc(-c3cccc(C#N)c3)cnc2O[C@H]1CN(C)C(=O)c1cnccn1	·	·	·	1	·
COc1ccc2c3c(n(C)c2c1)[C@@H](CO)N(C(=O)CC1CC1)CC31CCN(C(=O)CC2CC2)CC1	·	·	·	3	·
O=C(Nc1ccccn1)c1sc2cccc(F)c2c1Cl	-170	·	-242	-2	-103
Cc1cccc2c(C(=O)N3CCN(c4ccccc4)CC3)cc(-c3ccncc3)nc12	60*	-1	8	0	-3
Cc1csc(NC(=O)c2ccc(OCC3CCCO3)cc2)n1 (stereo not drawn)	-80	-1	29	2	·
O=C(C[C@@H]1CC[C@H]2[C@@H](COC[C@H](O)CN2S(=O)(=O)c2ccccc2)O1)Nc1ccccc1	·	·	·	3	·
COc1ccc2nc(C)cc(N/N=C/c3ccc(F)cc3)c2c1	98*	-4	32	-1	89*
O=[N+]([O-])c1ccc(N/N=C/c2cccc(O)c2O)cc1	81*	6	-112	-2	-5
O=c1cc(-c2ccc(O)cc2)oc2c(-c3c(O)cc(O)c4c(=O)cc(-c5ccc(O)cc5)oc34)c(O)cc(O)c12	-6	·	30	2	·
CN(C)CCCNC(=O)C[C@@H]1CC[C@H]2[C@@H](COC[C@@H](O)CN2CC2CCCCC2)O1	·	·	·	2	·
Cc1cc(NCCN2CCOCC2)n2ncc(-c3ccccc3)c2n1	-179	2	-139	·	-88
CCNC(=O)C[C@@H]1CC[C@@H]2[C@H](COc3ccc(NC(=O)c4cc(C)on4)cc3C(=O)N2C)O1	·	·	·	-3	·
CC(C)NC(=O)N(C)C[C@H]1Oc2ccc(NC(=O)CCC(F)(F)F)cc2C(=O)N([C@H](C)CO)C[C@H]1C	·	·	·	1	·
Cc1ccc(S(=O)(=O)N2CCCCC2CCNC(=O)C(=O)NCc2cccnc2)cc1 (stereo not drawn)	62*	2	6	2	17
C[C@@H]1CCCCO[C@@H](CN(C)C(=O)Cc2ccccc2)[C@@H](C)CN([C@@H](C)CO)C(=O)c2cc(NS(=O)(=O)c3cccs3)ccc2O1	·	·	·	1	·
CC(=O)c1ccc2c(c1)C1C=CCC1C(c1cc3c(cc1Br)OCO3)N2 (stereo not drawn)	80*	2	-35	2	29
COc1cccc(S(=O)(=O)N[C@H]2CC[C@H](CCn3cc(-c4ccc(F)cc4)nn3)O[C@@H]2CO)c1	·	·	·	2	·
COc1cccc(-c2nnc(-c3ccco3)o2)c1	-96	4	-129	·	·
